The text below walks through data of PubChem BioAssay (EPA / NIEHS).

Broadly, the AC50 is the concentration giving half of the maximal activity seen.

Results filed as inconclusive are left out. Calls of active or inactive are those of the source. Rule for the calls: active = hit-call score of the fitted dose curve at least 0.9, where 1 is the maximum; inconclusive = response in the unintended direction; inactive = score below 0.9.

Assay [1] has as its target human Caspase 2 (CASP2), CASP2 (gene 835) (UniProt P42575). In words: NVS_ENZ_hCASP2: NovaScreen (NVS) Enzymatic Assay for human Caspase 2 (CASP2) (AID 2283135). An outline of the steps: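 Single-point duplicate testing at 25 uM preceded concentration series topping at 50 uM. Activity of the recombinant E. coli-derived protease was followed by fluorescent substrate cleavage 1 h post-dosing, relative to DMSO.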

For assay [2], the target named is rat Gamma-Aminobutyric Acid Type A Receptor BDZ, alpha 6 site (GABARa6), Gabra6 (gene 29708) (UniProt P30191). As to the kind of experiment: NVS_LGIC_rGABARa6: NovaScreen (NVS) Ligand-Gated Ion Channel Assay for rat Gamma-Aminobutyric Acid Type A Receptor BDZ, alpha 6 site (GABARa6) (AID 2283339). Put shortly:
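Actives from a 25 uM duplicate screen were retested in concentration series (max 50 uM). Specific radioligand displacement from rat cerebellar membranes was counted by filter-based scintillation at 1 h; DMSO served as baseline.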

Assay [3] deals with human Fibroblast Growth Factor Receptor 1 (FGFR1), FGFR1 (gene 2260) (UniProt P11362). As to the kind of experiment: NVS_ENZ_hFGFR1: NovaScreen (NVS) Enzymatic Assay for human Fibroblast Growth Factor Receptor 1 (FGFR1) (AID 2283159). An outline of the steps: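 Cell-free recombinant kinase with fluorescent substrate, product separated by electrophoretic mobility shift; read 1 hour after dosing, loss of signal relative to DMSO. Initial screen in duplicate at 25 uM, actives followed in concentration series.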
Chain of human Fibroblast Growth Factor Receptor 1 (FGFR1), FGFR1 (gene 2260) (P11362 whole entry, looked up): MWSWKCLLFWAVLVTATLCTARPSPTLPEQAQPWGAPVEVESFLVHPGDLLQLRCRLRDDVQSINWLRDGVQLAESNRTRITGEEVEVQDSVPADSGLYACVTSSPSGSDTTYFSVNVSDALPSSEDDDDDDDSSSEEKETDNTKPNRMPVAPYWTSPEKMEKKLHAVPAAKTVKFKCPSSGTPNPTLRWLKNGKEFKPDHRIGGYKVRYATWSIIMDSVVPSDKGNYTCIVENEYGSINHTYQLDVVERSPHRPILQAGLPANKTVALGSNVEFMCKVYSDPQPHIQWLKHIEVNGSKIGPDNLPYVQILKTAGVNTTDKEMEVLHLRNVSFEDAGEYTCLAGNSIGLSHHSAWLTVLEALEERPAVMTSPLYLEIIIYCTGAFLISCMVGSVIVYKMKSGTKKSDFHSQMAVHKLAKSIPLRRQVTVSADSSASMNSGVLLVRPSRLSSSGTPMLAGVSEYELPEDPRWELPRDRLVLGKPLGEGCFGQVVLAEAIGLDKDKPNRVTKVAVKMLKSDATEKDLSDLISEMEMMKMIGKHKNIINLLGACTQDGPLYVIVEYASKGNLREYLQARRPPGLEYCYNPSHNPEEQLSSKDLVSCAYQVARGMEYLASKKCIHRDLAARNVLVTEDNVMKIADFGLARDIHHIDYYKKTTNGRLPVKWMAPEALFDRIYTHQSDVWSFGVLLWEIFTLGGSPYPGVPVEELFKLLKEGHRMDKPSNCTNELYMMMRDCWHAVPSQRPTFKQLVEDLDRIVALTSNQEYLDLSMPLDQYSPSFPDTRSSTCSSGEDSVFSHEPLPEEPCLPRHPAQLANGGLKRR

In assay [4] the target is Voltage-dependent N-type calcium channel subunit alpha-1B (Rattus norvegicus) (UniProt Q02294). In words: NVS_IC_rCaChN: NovaScreen (NVS) Ion Channel Assay for rat Calcium Channel, Type N (CaChN) (AID 2283317).
Assay [5] addresses rat Oxytocin Receptor (OXT), Oxtr (gene 25342) (UniProt P70536). In words: NVS_GPCR_rOXT: NovaScreen (NVS) G Protein-Coupled Receptor Assay for rat Oxytocin Receptor (OXT) (AID 2283330). An outline of the steps:
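Binding to rat uterine membrane receptor was followed by scintillation counting of filter-trapped radioligand after 1 h. A 25 uM duplicate single-point screen preceded concentration series with a top of 50 uM. Signal loss was analysed relative to DMSO.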

Assay [6] addresses human Matrix Metalloproteinase-1 (MMP1), MMP1 (gene 4312) (UniProt P03956). In words: NVS_ENZ_hMMP1: NovaScreen (NVS) Enzymatic Assay for human Matrix Metalloproteinase-1 (MMP1) (AID 2283181). An outline of the steps: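 Cell-free fluorescent substrate assay of human MMP1, read after 1 h. A single 25 uM duplicate screen was followed by concentration series to a maximum of 50 uM for actives meeting threshold; inhibition analysed against DMSO baseline.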

For assay [7], the target named is human Phosphatase and Tensin Homolog (PTEN), PTEN (gene 5728) (UniProt P60484). In words: NVS_ENZ_hPTEN: NovaScreen (NVS) Enzymatic Assay for human Phosphatase and Tensin Homolog (PTEN) (AID 2283203). Put shortly:
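Loss of fluorescent product signal after mobility-shift separation reports PTEN activity, recombinant human enzyme, 1 h after compound addition. Single 25 uM duplicate screen, then concentration-response on actives; DMSO baseline.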

Assay [8] concerns rat Monoamine Oxidase, MAO-A, Central (MAOAC), gene 29253. As to the kind of experiment: NVS_ENZ_rMAOAC: NovaScreen (NVS) Enzymatic Assay for rat Monoamine Oxidase, MAO-A, Central (MAOAC) (AID 2283243).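 Note: potency refers to inhibition seen as signal drop below DMSO baseline.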 An outline of the steps: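 Enzyme from rat brain, cell-free radiodetection format. Counts taken at 1.5 h; activity fitted against DMSO baseline, loss of signal marking inhibition. Confirmatory concentration series followed the 25 uM duplicate screen.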

For assay [9], the system named is guinea pig Atrionatriuretic Peptide Receptor A (ANPA), gene 100135578. In words: NVS_GPCR_gANPA: NovaScreen (NVS) G Protein-Coupled Receptor Assay for guinea pig Atrionatriuretic Peptide Receptor A (ANPA) (AID 2283291). Put shortly:
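Displacement of specific radioligand from guinea pig cerebellum membranes was read by scintillation after 1 h. A duplicate single-point screen at 25 uM was followed by a concentration series up to 50 uM, analysed relative to DMSO.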

The target of assay [10] is human p21 Activated Kinase 4 (PAK4), PAK4 (gene 10298) (UniProt O96013). As to the kind of experiment: NVS_ENZ_hPAK4: NovaScreen (NVS) Enzymatic Assay for human p21 Activated Kinase 4 (PAK4) (AID 2283189). Put shortly:
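Extracted PAK4 enzyme activity read by fluorescence with mobility-shift separation 1 h after chemical addition. Duplicate single-concentration screen at 25 uM, DMSO as negative control.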

The target of assay [11] is human Tyrosine Protein Kinase Receptor Tie-2 (Tie2), TEK (gene 7010) (UniProt Q02763). As to the kind of experiment: NVS_ENZ_hTie2: NovaScreen (NVS) Enzymatic Assay for human Tyrosine Protein Kinase Receptor Tie-2 (Tie2) (AID 2283225). Put shortly: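 Substrate and product were separated by mobility shift and detected by fluorescence after a 1-hour reaction with recombinant Tie2. Chemicals passing a 25 uM single-point screen were titrated to a maximum of 50 uM. Results were normalized to DMSO baseline.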
Chain of human Tyrosine Protein Kinase Receptor Tie-2 (Tie2), TEK (gene 7010) (Q02763 whole entry, looked up): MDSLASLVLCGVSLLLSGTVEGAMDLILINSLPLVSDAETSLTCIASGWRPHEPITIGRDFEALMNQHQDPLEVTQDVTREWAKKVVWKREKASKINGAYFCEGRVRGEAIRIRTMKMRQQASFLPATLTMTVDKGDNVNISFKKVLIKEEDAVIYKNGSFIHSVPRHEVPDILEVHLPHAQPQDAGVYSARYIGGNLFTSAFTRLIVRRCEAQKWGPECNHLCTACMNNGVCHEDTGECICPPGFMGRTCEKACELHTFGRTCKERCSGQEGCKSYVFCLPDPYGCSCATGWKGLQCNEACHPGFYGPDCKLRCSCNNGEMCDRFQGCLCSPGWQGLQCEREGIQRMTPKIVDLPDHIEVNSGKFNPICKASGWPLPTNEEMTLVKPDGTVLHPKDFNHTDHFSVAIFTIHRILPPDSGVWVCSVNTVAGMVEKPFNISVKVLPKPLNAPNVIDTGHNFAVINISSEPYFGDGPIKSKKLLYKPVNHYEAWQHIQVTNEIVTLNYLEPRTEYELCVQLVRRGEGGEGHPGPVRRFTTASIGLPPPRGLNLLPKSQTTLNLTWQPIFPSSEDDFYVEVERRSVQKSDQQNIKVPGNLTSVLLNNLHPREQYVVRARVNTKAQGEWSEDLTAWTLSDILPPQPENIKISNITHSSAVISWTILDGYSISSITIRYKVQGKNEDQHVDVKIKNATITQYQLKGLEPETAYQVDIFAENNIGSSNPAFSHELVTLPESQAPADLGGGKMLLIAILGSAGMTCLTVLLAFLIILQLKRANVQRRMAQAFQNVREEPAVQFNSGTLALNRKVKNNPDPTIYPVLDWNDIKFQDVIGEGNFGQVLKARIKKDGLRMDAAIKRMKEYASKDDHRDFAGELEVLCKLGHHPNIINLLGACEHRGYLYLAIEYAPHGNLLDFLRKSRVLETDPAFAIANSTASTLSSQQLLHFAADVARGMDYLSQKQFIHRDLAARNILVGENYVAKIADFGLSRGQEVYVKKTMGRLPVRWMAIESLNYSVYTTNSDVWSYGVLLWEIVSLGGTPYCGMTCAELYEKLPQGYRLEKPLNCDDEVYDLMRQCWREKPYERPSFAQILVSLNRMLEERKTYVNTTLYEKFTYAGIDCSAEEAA

Assay [12] deals with rat Monoamine Oxidase, MAO-A, Peripheral (MAOAP), gene 29253. As to the kind of experiment: NVS_ENZ_rMAOAP: NovaScreen (NVS) Enzymatic Assay for rat Monoamine Oxidase, MAO-A, Peripheral (MAOAP) (AID 2283237). Put shortly: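 Scintillation counting tracked MAO-A activity in a cell-free rat liver mitochondrial membrane prep, read 1.17 hours after compound addition. Single-point duplicate testing at 25 uM preceded concentration-response follow-up; activity was fitted relative to DMSO.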

For assay [13], the target named is human Epidermal Growth Factor Receptor (EGFR), EGFR (gene 1956) (UniProt P00533). As to the kind of experiment: NVS_ENZ_hEGFR: NovaScreen (NVS) Enzymatic Assay for human Epidermal Growth Factor Receptor (EGFR) (AID 2283151). An outline of the steps: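 Cell-free kinase assay, fluorescence plus electrophoretic mobility shift separating substrate and product, read 1 hour after dosing; loss of signal vs DMSO. Duplicate screen at 25 uM, then concentration-response to 50 uM.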

The target in assay [14] is human Raf-1 Proto-Oncogene, serine/threonine Kinase (RAF1), RAF1 (gene 5894) (UniProt P04049). In words: NVS_ENZ_hRAF1: NovaScreen (NVS) Enzymatic Assay for human Raf-1 Proto-Oncogene, serine/threonine Kinase (RAF1) (AID 2283216). Put shortly: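 Single-point screening at 25 uM (duplicate), followed by singleton concentration-response to 50 uM maximum for chemicals exceeding threshold. Enzyme activity from fluorescent substrate-product mobility-shift separation after 1 h, relative to DMSO.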

Assay [15] has as its target Protein deacetylase HDAC6 (Homo sapiens) (UniProt Q9UBN7). In words: NVS_ENZ_hHDAC6: NovaScreen (NVS) Enzymatic Assay for human Histone Deacetylase 6 (HDAC6) (AID 2283164). Put shortly:
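Concentration-response runs up to 50 uM followed a duplicate 25 uM single-point screen. Deacetylase activity of recombinant human HDAC6 read by fluorescence after 1 h, with mobility-shift separation of substrate and product; DMSO as baseline.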

In assay [16] the target is human NIMA (Never In Mitosis Gene A)-Related Kinase 2 (NEK2), NEK2 (gene 4751) (UniProt P51955). In words: NVS_ENZ_hNEK2: NovaScreen (NVS) Enzymatic Assay for human NIMA (Never In Mitosis Gene A)-Related Kinase 2 (NEK2) (AID 2283188). An outline of the steps:
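Compounds were first screened in duplicate at 25 uM, with actives followed up in concentration series. Recombinant NEK2 activity, cell-free, was read 1 h after dosing by fluorescence intensity after mobility-shift separation. Signal loss was scored against DMSO.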

The nature of assay [17]: ATG_M_32_XSP2: Attagene TRANS-FACTORIAL Multi-Species (XSP2) HepG2 Assay for M19 Transcription Factor (Internal Marker) (AID 2283826). Put shortly: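 Read-out: reporter mRNA quantified by RT-PCR, FAM labeling, HpaI digestion and capillary electrophoresis, 24 h after dosing transfected HepG2 cells. Medium carried 3 nM 6-alpha-fluorotestosterone plus 1.5 nM norgestrel; gain of signal fitted against DMSO.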

In assay [18] the target is rat Monoamine Oxidase, MAO-B, Central (MAOBC), Maob (gene 25750) (UniProt P19643). As to the kind of experiment: NVS_ENZ_rMAOBC: NovaScreen (NVS) Enzymatic Assay for rat Monoamine Oxidase, MAO-B, Central (MAOBC) (AID 2283238). An outline of the steps: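 Cell-free radiometric assay, rat brain lysate. Read-out: scintillation counts, 1.17 h post-dosing. Screen 25 uM in duplicate; actives (e.g. ≥30% inhibition) then singleton concentration-response, max 50 uM. Activity loss fitted relative to DMSO.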
Chain of rat Monoamine Oxidase, MAO-B, Central (MAOBC), Maob (gene 25750) (P19643 whole entry, looked up): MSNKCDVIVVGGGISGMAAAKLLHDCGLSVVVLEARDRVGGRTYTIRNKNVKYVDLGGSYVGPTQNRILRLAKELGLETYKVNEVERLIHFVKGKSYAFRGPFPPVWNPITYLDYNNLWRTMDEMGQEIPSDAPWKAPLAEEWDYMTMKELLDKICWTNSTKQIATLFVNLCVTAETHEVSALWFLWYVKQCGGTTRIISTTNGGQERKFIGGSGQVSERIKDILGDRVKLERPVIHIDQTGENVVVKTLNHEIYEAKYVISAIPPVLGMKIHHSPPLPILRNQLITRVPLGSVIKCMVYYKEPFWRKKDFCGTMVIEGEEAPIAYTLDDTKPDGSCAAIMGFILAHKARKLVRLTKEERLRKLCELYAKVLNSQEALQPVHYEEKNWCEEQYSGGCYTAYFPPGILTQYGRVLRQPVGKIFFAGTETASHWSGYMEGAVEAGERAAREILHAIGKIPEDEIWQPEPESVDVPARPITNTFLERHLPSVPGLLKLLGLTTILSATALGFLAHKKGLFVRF

For assay [19], the target named is Norway rat Vesicular Monoamine Transporter (VMAT2), neurotransmitter transporter, Slc18a2 (gene 25549) (UniProt Q01827). In words: NVS_TR_rVMAT2: NovaScreen (NVS) Transporter Assay for Norway rat Vesicular Monoamine Transporter (VMAT2), neurotransmitter transporter (AID 2283376).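 Note: actives lower the bound radioligand signal below the DMSO level.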 An outline of the steps: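 Filter-based scintillation counting of radioligand bound to rat forebrain-derived VMAT2 protein, cell-free, 1 h post-dose. Signal loss relative to DMSO control scored; single-concentration duplicate screen (25 uM) followed by concentration-response testing of actives.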

Assay [20] has as its target rat Acetylcholinesterase (AChE), Ache (gene 83817) (UniProt P37136). In words: NVS_ENZ_rAChE: NovaScreen (NVS) Enzymatic Assay for rat Acetylcholinesterase (AChE) (AID 2283233). Put shortly: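 Compounds first screened at 25 uM in duplicate, then those passing threshold tested in concentration series up to 50 uM, against AChE from rat brain membranes. Enzyme activity read by absorbance at 0.33 h; inhibition scored versus DMSO.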

The target in assay [21] is rat Monoamine Oxidase, MAO-B, Peripheral (MAOBP), Maob (gene 25750) (UniProt P19643). As to the kind of experiment: NVS_ENZ_rMAOBP: NovaScreen (NVS) Enzymatic Assay for rat Monoamine Oxidase, MAO-B, Peripheral (MAOBP) (AID 2283242).
Chain of rat Monoamine Oxidase, MAO-B, Peripheral (MAOBP), Maob (gene 25750) (P19643 whole entry, looked up): as above
For assay [22], the target named is bovine Gamma-Aminobutyric Acid Type A Receptor BDZ, alpha 1 site (GABARa1), GABRA1 (gene 780973) (UniProt P08219). As to the kind of experiment: NVS_LGIC_bGABARa1: NovaScreen (NVS) Ligand-Gated Ion Channel Assay for bovine Gamma-Aminobutyric Acid Type A Receptor BDZ, alpha 1 site (GABARa1) (AID 2283321). An outline of the steps: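 Bovine cortex membrane preparation, benzodiazepine site on GABA-A alpha1; specific radioligand displacement read after 0.75 h by filtration and scintillation. Screen at 25 uM, then singleton titrations up to 50 uM; DMSO baseline.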

Chain of rat Oxytocin Receptor (OXT), Oxtr (gene 25342) (P70536 whole entry, looked up): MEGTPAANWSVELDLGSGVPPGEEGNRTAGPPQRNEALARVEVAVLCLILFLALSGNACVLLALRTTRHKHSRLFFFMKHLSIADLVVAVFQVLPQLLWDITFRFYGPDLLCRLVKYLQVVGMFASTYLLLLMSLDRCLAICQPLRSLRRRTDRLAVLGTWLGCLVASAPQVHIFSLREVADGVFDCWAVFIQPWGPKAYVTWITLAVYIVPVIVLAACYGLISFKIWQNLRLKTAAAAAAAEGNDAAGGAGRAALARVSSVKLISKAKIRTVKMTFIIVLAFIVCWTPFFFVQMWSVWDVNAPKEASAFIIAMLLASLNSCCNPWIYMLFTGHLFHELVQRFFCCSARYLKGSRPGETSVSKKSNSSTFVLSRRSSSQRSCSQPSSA
Chain of human Matrix Metalloproteinase-1 (MMP1), MMP1 (gene 4312) (P03956 whole entry, looked up): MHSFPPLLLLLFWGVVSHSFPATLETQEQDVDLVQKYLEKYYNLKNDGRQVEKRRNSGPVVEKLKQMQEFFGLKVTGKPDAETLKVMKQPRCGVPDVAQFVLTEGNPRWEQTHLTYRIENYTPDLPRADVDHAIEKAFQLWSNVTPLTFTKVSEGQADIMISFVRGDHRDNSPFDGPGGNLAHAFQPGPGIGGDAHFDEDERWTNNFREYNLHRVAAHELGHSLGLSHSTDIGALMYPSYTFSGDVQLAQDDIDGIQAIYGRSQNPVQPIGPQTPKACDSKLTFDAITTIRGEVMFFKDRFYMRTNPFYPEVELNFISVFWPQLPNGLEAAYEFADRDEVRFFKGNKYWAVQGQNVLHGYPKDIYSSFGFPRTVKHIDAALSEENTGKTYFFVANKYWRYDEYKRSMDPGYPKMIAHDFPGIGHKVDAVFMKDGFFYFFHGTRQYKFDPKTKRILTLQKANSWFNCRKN
Chain of rat Gamma-Aminobutyric Acid Type A Receptor BDZ, alpha 6 site (GABARa6), Gabra6 (gene 29708) (P30191 whole entry, looked up): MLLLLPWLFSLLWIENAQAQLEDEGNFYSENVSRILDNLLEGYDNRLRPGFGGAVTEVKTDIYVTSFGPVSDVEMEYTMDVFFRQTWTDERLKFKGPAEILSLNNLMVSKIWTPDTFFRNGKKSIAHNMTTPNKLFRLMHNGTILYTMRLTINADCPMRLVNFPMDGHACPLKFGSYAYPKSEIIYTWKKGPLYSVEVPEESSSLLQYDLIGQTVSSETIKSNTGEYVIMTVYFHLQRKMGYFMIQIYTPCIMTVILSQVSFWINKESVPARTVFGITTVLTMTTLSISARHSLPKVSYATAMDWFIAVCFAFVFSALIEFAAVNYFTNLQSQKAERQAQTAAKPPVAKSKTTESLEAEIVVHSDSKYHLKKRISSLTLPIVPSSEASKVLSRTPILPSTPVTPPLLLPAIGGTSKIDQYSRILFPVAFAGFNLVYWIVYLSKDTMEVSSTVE
Chain of Protein deacetylase HDAC6 (Homo sapiens) (Q9UBN7 whole entry, looked up): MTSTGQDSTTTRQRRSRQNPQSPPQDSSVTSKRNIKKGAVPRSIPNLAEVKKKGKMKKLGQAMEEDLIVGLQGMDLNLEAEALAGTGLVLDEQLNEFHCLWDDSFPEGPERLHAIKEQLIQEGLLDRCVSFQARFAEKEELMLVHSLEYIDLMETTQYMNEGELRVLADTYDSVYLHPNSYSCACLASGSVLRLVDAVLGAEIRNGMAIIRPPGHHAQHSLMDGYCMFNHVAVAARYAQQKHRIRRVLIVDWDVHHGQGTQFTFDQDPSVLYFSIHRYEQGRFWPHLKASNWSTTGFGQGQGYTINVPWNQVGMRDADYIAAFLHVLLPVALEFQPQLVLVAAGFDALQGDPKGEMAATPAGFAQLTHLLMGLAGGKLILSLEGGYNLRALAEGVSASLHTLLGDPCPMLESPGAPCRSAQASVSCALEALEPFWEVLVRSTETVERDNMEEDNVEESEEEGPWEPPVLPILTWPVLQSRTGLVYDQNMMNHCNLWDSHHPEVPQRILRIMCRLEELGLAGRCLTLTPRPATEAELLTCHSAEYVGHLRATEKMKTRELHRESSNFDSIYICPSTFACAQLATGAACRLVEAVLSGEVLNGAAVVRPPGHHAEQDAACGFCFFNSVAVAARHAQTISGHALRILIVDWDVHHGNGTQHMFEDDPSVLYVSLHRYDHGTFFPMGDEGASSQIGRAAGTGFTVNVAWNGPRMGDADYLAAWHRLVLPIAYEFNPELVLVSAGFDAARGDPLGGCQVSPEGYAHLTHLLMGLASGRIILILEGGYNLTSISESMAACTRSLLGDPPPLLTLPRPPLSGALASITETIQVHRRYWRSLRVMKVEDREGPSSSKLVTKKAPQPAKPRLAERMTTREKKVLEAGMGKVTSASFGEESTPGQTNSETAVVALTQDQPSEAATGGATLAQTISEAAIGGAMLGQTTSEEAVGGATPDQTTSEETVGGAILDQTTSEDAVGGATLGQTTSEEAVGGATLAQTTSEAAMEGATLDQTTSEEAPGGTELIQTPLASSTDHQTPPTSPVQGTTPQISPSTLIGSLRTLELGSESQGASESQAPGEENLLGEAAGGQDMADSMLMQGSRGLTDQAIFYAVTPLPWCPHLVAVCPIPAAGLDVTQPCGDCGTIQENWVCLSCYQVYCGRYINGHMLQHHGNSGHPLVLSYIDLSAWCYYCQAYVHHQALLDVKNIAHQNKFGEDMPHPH

As for `Cc1c(-c2cccnc2)c2ccccc2n1CCCCC(=O)O`, the outcome in assay [1] and in assay [2] was inactive.
Consider `COCCOC[C@H](CC1(C(=O)NC2CCC(C(=O)O)CC2)CCCC1)C(=O)Oc1ccc2c(c1)CCC2` (stereo partly specified), for which the compound was called inactive in assay [3], in assay [4] and in assay [5].
Regarding `CCCCCCCCCC`, the call in [6], in assay [7], in assay [8], in assay [9], in assay [4] and in assay [5] was inactive.
As for `[O-]n1ccccc1=S.[O-]n1ccccc1=S.[Zn+2]`, the compound was called inactive in assay [3].
In the case of `CC[C@H](C)C(=O)O[C@H]1C[C@H](O)C=C2C=C[C@H](C)[C@H](CC[C@@H](O)C[C@@H](O)CC(=O)O)[C@H]21`, the outcome in assay [3], in assay [10], in assay [7], in assay [11], in assay [12] and in [5] was inactive.
In the case of `CCO[Si](CCCNC(N)=O)(OCC)OCC`, the outcome in assay [13] and in [14] was inactive.
On to `On1ccccc1=S`, for which the call in [15] was inactive.
On to `CC(C)(C)CC(C)(C)c1ccc(O)c(-n2nc3ccccc3n2)c1`, for which the result in assay [3] and in [2] was inactive.
For the compound `O=CCCCC=O`, in [16], the compound was called inactive.
Turning to `CC(C)(c1cc(Br)c(O)c(Br)c1)c1cc(Br)c(O)c(Br)c1`, the outcome in [6], in assay [9] and in assay [17] was inactive.
In the case of `CC(C)(O)c1ccc(CNC(=O)c2cccnc2Oc2ccc(F)cc2)cc1`, the result in assay [3] was inactive.
`CCCOC(=O)c1cc(O)c(O)c(O)c1`: the AC50 in [6] was 16.1 µM (active). Besides, the result in assay [18] was inactive.
As to `OCCC(F)(F)C(F)(F)C(F)(F)C(F)(F)C(F)(F)C(F)(F)F`, the outcome in [3] and in assay [19] was inactive.
`CCCCC(CC)COC(=O)CCCCC(=O)OCc1ccccc1` (stereo unspecified): the compound was classed as inactive in assay [3].
With `CCCCCCCC=O`, the outcome in assay [3], in assay [20] and in assay [12] was inactive.
For the compound `CN1CCN(Cc2cc(-c3ccc4[nH]c(=O)oc4c3)co2)[C@@H](c2ccc(F)cc2)C1`, the AC50 is 10.5 µM (active) in [6]; 18.2 µM (active) in assay [12]; 10.6 µM (active) in assay [18]; 10.1 µM (active) in assay [21]; 22 µM (active) in assay [8].
Take `C#C[C@]1(O)CC[C@H]2[C@@H]3CCC4=CC(=O)CC[C@@H]4[C@H]3CC[C@@]21C`: the call in assay [15], in assay [11] and in assay [18] was inactive. For the same compound, in assay [22], the AC50 was 1.27 µM (active).
Take `CCCCOC(=O)CC(CC(=O)OCCCC)(OC(C)=O)C(=O)OCCCC`: the outcome in assay [6] was inactive.
